# A selection: hits, their analogues and other compounds. The true share with any hit is near 2.5%.
# Anesthetic bind: qHTS Assay for Identification of Novel General Anesthetics | Potency, µM (titrated, usually from 77.5 µM), inactives show at the highest dose activity change, negative = displacement, hits mostly inhibitors | apoferritin/1-aminoanthracene competitive binding, fluorescence | 0.074% of 350,000 active | AID 485281, 2010 | Ferritin light chain (Equus caballus), P02791; further: potency means the concentration at half of the fitted maximal effect; on the % scale 0 is the no-effect control and ±100 the full control effect; nearly all actives have a fitted effect of over 20% in size
# Target sequence (P02791 2-175 limits assumed): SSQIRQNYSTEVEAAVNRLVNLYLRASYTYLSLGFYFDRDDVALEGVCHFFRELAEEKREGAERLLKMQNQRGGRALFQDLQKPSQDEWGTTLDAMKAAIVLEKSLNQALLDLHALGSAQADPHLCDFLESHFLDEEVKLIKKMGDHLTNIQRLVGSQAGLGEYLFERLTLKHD
#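 Apoferritin-based anesthetic binding model; compound displacement of fluorescent 1-AMA measured as endpoint fluorescence after 10 minutes at room temperature, scaled to free-ligand and complex controls.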
# aSyn rescue: qHTS of alpha-syn Inhibitors; 0.14% of 370,000 active; Potency, µM (highest dose often 46.1 µM), without a hit: at the highest dose growth rescue (activation), usual class: activators; Yeast expressing alpha-synuclein, growth rescue, BacTiter-Glo, 24 h; further: potency means the concentration at half of the fitted maximal effect; % of control where 0% means no effect; nearly all actives have a fitted effect of over 65% in size
#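 Screening used galactose-induced yeast with toxic alpha-synuclein levels, exposed to compound for 24 hr at 30 deg C. Cell growth, read with BacTiter-Glo luminescence, gave the measured signal.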
# CCT chaperon mod: High-Throughput Screening for Modulators of Cytosolic Chaperonin Activity. purified chaperonin ATPase assay, HTRF ADP detection, 30 min. activity change, % (test concentration not listed), hits read low. 0.3% of 360,000 active. AID 651819, 2012; in the data active means activity change below about -30%; further: on the % scale 0 is the no-effect control and ±100 the full control effect
#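 Nucleotide hydrolysis assay: TRiC at 20–40 nM final (set by batch activity) with 10 uM ATP, 30 min at 37 °C, in presence of 76 uM compound. Detection by competitive ADP HTRF, 30 min ambient.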
# TDP43 rescue: qHTS of TDP-43 Inhibitors | 1.8% of 410,000 active | TDP-43 expressing yeast growth rescue, BacTiter-Glo, 24 h | Potency, µM (titrated, usually from 46.1 µM), for the others: top-dose growth rescue (activation), usual class: activators | AID 652104, 2013; further: potency means the concentration at half of the fitted maximal effect; % of control where 0% means no effect; nearly all actives have a fitted effect of over 50% in size
#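 Galactose-induced TDP-43 yeast, OD600=0.02, compound pinned; 24 hr, 30 deg C; BacTiter-Glo luminescence for growth. Inhibitors of TDP-43 toxicity read as activators.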
# Mito fusion act: qHTS Assay for Small Molecule Inhibitors of Mitochondrial Division or Activators of Mitochondrial Fusion; S. cerevisiae fusion-defective mutant growth rescue, CellTiterGlo 48 h; Potency, µM (top dose mostly 46.1 µM), without a hit: at the highest dose growth rescue (activation), most hits filed as activators; 0.23% of 320,000 active; further: potency means the concentration at half of the fitted maximal effect; % of control where 0% means no effect; nearly all actives have a fitted effect of over 45% in size
#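 Temperature-sensitive fusion-defective S. cerevisiae (e.g. fzo1-1, mgm1-5) were grown with compound in YPEG medium (3% ethanol, 3% glycerol) for 48 hours at 37C. Growth rescue was measured as viability by CellTiterGlo luminescence after 10 minutes at ambient.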
# Akt phos inh: HTS Assay for Inhibitors of Akt Phophorylation: Primary Screen. Neuro2A IGF-stimulated pAkt S473 HTRF, 20 min; active compounds read low. activity change, % for hits at 50 µM. 0.32% of 360,000 active. AID 651550, 2012; in the data active means activity change below about -80%; inconclusive means mostly about -51% to -80%; further: on the % scale 0 is the no-effect control and ±100 the full control effect
#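 Neuro2A cells in DMEM with 0.5% FBS, overnight at 37 deg C, given compound at single 50 µM final, then IGF (6 nM final) for 20 min at 37 deg C. Lysed; phospho-Akt Ser473 by HTRF after 24 h, 665/615 ratio.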
# An asterisk follows results filed as active; i = inactive; ? = inconclusive; · = no result given; [ ] = dose if it differs, or a comment. Unless noted, the call rests on the fitted dose curve; in most records, active means well fitted curve in the direction sought with a large enough effect; inconclusive means small, poorly fitted or top-dose-only effect, or another doubt; inactive means no such curve, though single readings can be large; an effect the other way counts as inactive or inconclusive.
SMILES,Anesthetic bind,aSyn rescue,CCT chaperon mod,TDP43 rescue,Mito fusion act,Akt phos inh
c1c[nH]c(CN2CCN(Cc3ncc[nH]3)CC2)n1,·,10.9%,-1.3,3.98µM*,·,i
CC(=O)Nc1ccc(S(=O)(=O)N(Cc2ccccc2)Cc2ccccc2)cc1,1.5%,·,·,20µM*,·,·
CCCCN(CC)c1nc(-c2ccncc2)nc2ccccc12,?,9.9%,1.9,?,17.8µM*,i
CC(O)c1cccc2cc(C(O)CNC(C)(C)C)oc12 (centres undefined),-0.8%,·,·,·,·,·
COc1cccc(/C=N/NC(=O)C[n+]2ccccc2)c1OC,10.6%,15.6%,2.0,-12.9%,-0.8%,i
CC(=O)OCC1=C[C@H]2[C@@H]3C(C)(C)[C@]3(OC(C)=O)C[C@@H](C)[C@]2(O)[C@@H]2C=C(C)C(=O)[C@@]2(O)C1,1.9%,·,·,·,·,·
O=C(OCc1cc(=O)n2ccsc2n1)c1ccc(OC(F)F)cc1,·,7.0%,-1.0,7.08µM*,-0.3%,i
CC(C)n1nc(C(=O)NC2CCCCCC2)c2ccccc2c1=O,·,-0.5%,-2.4,22.4µM*,?,i
O=C1Nc2ccc(I)cc2C1=Cc1cc(Br)c(O)c(Br)c1,·,3.16µM*,·,·,·,·
CCc1c(-c2n[nH]c(=S)n2Cc2ccccc2)csc1C,7.2%,-3.6%,-0.6,11.2µM*,3.9%,i
COc1ccc2cc3cc(C(=O)NCCN4CCN(Cc5ccccc5)CC4)oc3nc2c1,-11.1%,-0.8%,-0.4,9.4%,9.6%,i
CC1(C)CC(c2csc(N)n2)CCO1 (centres undefined),?,-5.9%,-39.2*,-15.7%,-4.9%,i
CC(C)=CCC/C(C)=C/CO/N=C1/C[C@@H](O)[C@@H](O)[C@@H]2[C@H]3C(=O)N(c4ccc(F)cc4F)C(=O)[C@@H]3CC[C@H]12,-0.3%[15.3 µM],·,·,·,·,·
CO[C@@H]1COC(=O)[C@@H](CCSC)NC(=O)C/C=C\[C@@H](C)COC(=O)[C@H](C)NC(=O)C/C=C\[C@H]1C,-10.8%[15.3 µM],·,·,·,·,·
CCC(C)c1ccc(NC(=O)c2c([N+](=O)[O-])cnn2CC)cc1 (centres undefined),?,17.3%,1.2,20µM*,10.4%,i
Cc1c(Cl)cccc1NC(=O)C(C)n1nc(C)c2c(C)n(-c3ccccc3)nc2c1=O (centres undefined),-12.9%,·,·,?,·,·
COc1ccc(C(=O)NCCCN2CCOCC2)cc1,0.9%,1.2%,-6.0,19.4%,0.0%,i
O=C(OCc1nnc(-c2cccs2)o1)c1cccnc1Cl,·,-10.2%,0.6,?,-15.1%,i
Cc1ccc2c(c1)/C(=N/OS(=O)(=O)c1ccccc1)CCS2,·,-1.1%,-0.9,4.6%,·,i
CCOc1nc(C)ccc1-c1noc(-c2ccncc2)n1,-9.3%,20.4%,-3.4,28.1%,6.2%,i
CC(=O)c1ccc(N=Cc2c(O)n(-c3cc(Cl)ccc3N3CCOCC3)c(=O)c3ccccc23)cc1,-8.9%,11.9%,-0.1,19.9%,5.8%,-119.5%*
O=C1Nc2ccc(I)cc2/C1=C/c1cc(Br)c(O)c(Br)c1,·,25.4%,·,·,0.461µM*,·
Cc1ccc(NC(=O)C2CCC(CNS(=O)(=O)c3csc(C(N)=O)c3)CC2)cc1Cl (centres undefined),-12.6%,·,·,-1.5%,·,·
COc1nc(C#N)nc(N2CCCCC2)n1,·,-0.6%,·,·,·,·
Cc1cc(Cl)c2oc(C(=O)N3CCOCC3)c(C)c2c1,·,4.3%,-35.2*,?,·,i
SMILES,Anesthetic bind,aSyn rescue,CCT chaperon mod,TDP43 rescue,Mito fusion act,Akt phos inh
CNCCN(C)c1nc(-c2cccs2)nc2ccccc12,·,-4.5%,·,·,·,·
COC(C(=O)C(O)C(C)O)C1Cc2cc3cc(OC4CC(OC5CC(O)C(O)C(C)O5)C(O)C(C)O4)c(C)c(O)c3c(O)c2C(=O)C1OC1CC(OC2CC(OC3CC(C)(O)C(O)C(C)O3)C(O)C(C)O2)C(O)C(C)O1 (centres undefined),·,-21.3%,·,·,·,·
COc1cc(/C=C/C(=O)c2ccccc2O)cc(OC)c1OC,?,13.2%,-1.7,15.8µM*,13.3%,i
O=C1/C(=C/c2cccc([N+](=O)[O-])c2)CCc2ccccc21,-17.0%,4.6%,0.4,22.4µM*,6.0%,i
Fc1ccc(-c2ccnc3nc(N4CCOCC4)nn23)cc1,-6.8%,-2.0%,-0.9,24.0%,3.6%,i
O=S(=O)(c1ccc(Cl)cc1)N1CCN(c2nc(Nc3cc(Cl)ccc3O)nc3ccccc23)CC1,·,-20.5%[36.9 µM],·,·,·,·
CCCCN(C)C(=O)c1ccc2c(c1)N(Cc1cccc(F)c1)C(=O)c1ccccc1S2,-16.8%,·,·,22.4µM*,·,·
CCN(CC(=O)Nc1ccc(NC(C)=O)cc1)CC(=O)Nc1cccc(Cl)c1,-5.3%,-7.2%,-71.1*,-24.2%,-5.7%,i
Cc1cc(=O)oc2cc(OCCCC[n+]3ccccc3)ccc12,-3.3%,-11.8%,0.1,-10.4%,-11.1%,i
CC1=C(C(=O)OCC2CCCO2)C(c2ccccc2Cl)NC(=O)N1 (centres undefined),15.4%,-18.9%,0.7,-8.5%,-1.9%,-98.7%*
CCCCCCCc1nn2c(=O)cc(O)nc2s1,-10.1%,-3.7%,-1.0,-25.5%,0.9%,i
Clc1ccc(-c2cc3nc(NCc4cccc(Cl)c4)ccn3n2)cc1,·,-41.7%,-1.4,35.5µM*,·,i
Fc1ccccc1Nc1ncnc2c1nnn2Cc1ccccc1,?,0.3%,-0.6,11.2µM*,-11.2%,i
